Source: PubChem BioAssay (NCI)
Compounds without any hit were thinned out: in the full panel of roughly 83,000, 20% have a hit.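 For each line, cells grew in 96-well plates with the test compound present at a single concentration for 48 hours.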 The source made the active and inactive calls. How the source made its calls: active means growth percent below 10; inactive means the rest.

Tests used:
Assay in all cases: NCI-60 one-dose screen, 48 h (100 = growth as untreated, 0 = no growth, -100 = all killed)
Details in all cases: 10 µM unless noted
SR leukemia = test system: SR leukemia
RPMI-8226 leukemia = test system: RPMI-8226 leukemia
OVCAR-8 ovarian = test system: OVCAR-8 ovarian
OVCAR-5 ovarian = test system: OVCAR-5 ovarian
OVCAR-4 ovarian = test system: OVCAR-4 ovarian
SK-OV-3 ovarian = test system: SK-OV-3 ovarian
IGROV1 ovarian = test system: IGROV1 ovarian
OVCAR-3 ovarian = test system: OVCAR-3 ovarian
NCI/ADR-RES ovarian = test system: NCI/ADR-RES ovarian

Measured: growth

COC1OCC(OS(=O)(=O)c2ccc(C)cc2)C(OC(=O)c2ccccc2)C1OC(=O)c1ccccc1 (stereo unspecified)
active: OVCAR-3 ovarian -12.4% | NCI/ADR-RES ovarian -6.71%
inactive: SR leukemia 39.6% | RPMI-8226 leukemia 45.5% | OVCAR-8 ovarian 69.3% | OVCAR-5 ovarian 72.5% | OVCAR-4 ovarian 57% | SK-OV-3 ovarian 86.1% | IGROV1 ovarian 37.8%

Cc1cc2nc(-c3c(N)ncc(C#N)c3-c3ccc(Cl)cc3)[nH]c2cc1C
inactive: SR leukemia 49.4% | RPMI-8226 leukemia 56% | OVCAR-8 ovarian 38.4% | OVCAR-5 ovarian 83.2% | OVCAR-4 ovarian 56.1% | SK-OV-3 ovarian 75.9% | IGROV1 ovarian 46% | OVCAR-3 ovarian 21.8% | NCI/ADR-RES ovarian 53.9%

c1ccc(OCC[P+](c2ccccc2)(c2ccccc2)c2ccccc2)cc1
active: IGROV1 ovarian 8.06% | OVCAR-3 ovarian -31.5%
inactive: SR leukemia 22.7% | RPMI-8226 leukemia 10.9% | OVCAR-8 ovarian 24.5% | OVCAR-5 ovarian 43.1% | OVCAR-4 ovarian 15.8% | SK-OV-3 ovarian 39.5% | NCI/ADR-RES ovarian 108%

O=C(Nc1ccc(-n2ccc3c(NC(=O)c4ccccc4)ncnc32)cc1)Nc1ccc(Cl)c(C(F)(F)F)c1
inactive: OVCAR-5 ovarian 17.8% | SK-OV-3 ovarian 79.2% | NCI/ADR-RES ovarian 16%
active: SR leukemia 6.03% | RPMI-8226 leukemia -38% | OVCAR-8 ovarian -25.3% | OVCAR-4 ovarian -42.8% | IGROV1 ovarian -3.16% | OVCAR-3 ovarian -86.6%

O=C(NCCNc1nccc(-c2c(-c3cccc(O)c3)nc3sccn23)n1)c1ccccc1
inactive: SR leukemia 68% | RPMI-8226 leukemia 76.8% | OVCAR-8 ovarian 66.6% | OVCAR-5 ovarian 90.6% | OVCAR-4 ovarian 98% | SK-OV-3 ovarian 65.1% | IGROV1 ovarian 57.4% | OVCAR-3 ovarian 92.3% | NCI/ADR-RES ovarian 99.7%

COc1ccc(-c2nn(-c3ccc(NC(=O)Nc4ccc(Cl)c(Cl)c4)cc3)cc2-c2ccncc2)cc1Cl
inactive: OVCAR-8 ovarian 11.6% | OVCAR-5 ovarian 22.6% | OVCAR-4 ovarian 49.4% | SK-OV-3 ovarian 34.6% | IGROV1 ovarian 36.6% | NCI/ADR-RES ovarian 12.8%
active: SR leukemia 5.18% | RPMI-8226 leukemia -30% | OVCAR-3 ovarian 7.34%

Nc1nccc2c1ccn2-c1cccc(NC(=O)c2ccc(N3CCOCC3)c(C(F)(F)F)c2)c1
active: SR leukemia -13.4% | RPMI-8226 leukemia -40.9% | OVCAR-8 ovarian 0.868% | OVCAR-3 ovarian -27.2% | NCI/ADR-RES ovarian -2.74%
inactive: OVCAR-5 ovarian 32.6% | OVCAR-4 ovarian 78.5% | SK-OV-3 ovarian 16.6% | IGROV1 ovarian 28.1%

O=[N+]([O-])c1ccccc1NC1c2ccccc2Oc2ccccc21
active: SR leukemia 2.25% | OVCAR-3 ovarian 3.28%
inactive: RPMI-8226 leukemia 69.5% | OVCAR-8 ovarian 72.9% | OVCAR-5 ovarian 76.8% | OVCAR-4 ovarian 98.7% | SK-OV-3 ovarian 76.9% | IGROV1 ovarian 49.3% | NCI/ADR-RES ovarian 31.4%

COc1ccc(-c2nn(-c3ccc(NC(=O)Nc4cc(C(F)(F)F)cc(C(F)(F)F)c4)cc3)cc2-c2ccncc2)cc1Cl
inactive: OVCAR-8 ovarian 12.9% | OVCAR-5 ovarian 17.7% | OVCAR-4 ovarian 47% | SK-OV-3 ovarian 22.9% | IGROV1 ovarian 26.3% | NCI/ADR-RES ovarian 14%
active: SR leukemia 1.23% | RPMI-8226 leukemia -29.3% | OVCAR-3 ovarian 3.27%

O=C(Nc1ccc(-n2ccc3c(NC(=O)c4ccccc4)nccc32)cc1)Nc1cccc(C(F)(F)F)c1
inactive: SR leukemia 18.8% | RPMI-8226 leukemia 19.4% | OVCAR-8 ovarian 48.5% | OVCAR-5 ovarian 81.8% | OVCAR-4 ovarian 26% | SK-OV-3 ovarian 92.2% | IGROV1 ovarian 54.1% | OVCAR-3 ovarian 15.2% | NCI/ADR-RES ovarian 65.7%

O=C(Nc1ccc(-n2ccc3c(NC(=O)c4ccccc4)ncnc32)cc1)c1cccc(C(F)(F)F)c1
active: SR leukemia 2.8%
inactive: RPMI-8226 leukemia 20.1% | OVCAR-8 ovarian 40.9% | OVCAR-5 ovarian 62.3% | OVCAR-4 ovarian 97.1% | SK-OV-3 ovarian 61.2% | IGROV1 ovarian 43.1% | OVCAR-3 ovarian 54.4% | NCI/ADR-RES ovarian 50.7%

CC(=O)Nc1ccc([I+]c2ccc([N+](=O)[O-])cc2)cc1
inactive: SR leukemia 87.7% | RPMI-8226 leukemia 92.7% | OVCAR-8 ovarian 95% | OVCAR-5 ovarian 116% | OVCAR-4 ovarian 90% | SK-OV-3 ovarian 94.4% | IGROV1 ovarian 80.8% | OVCAR-3 ovarian 94.9% | NCI/ADR-RES ovarian 113%

O=[N+]([O-])c1cccc(C2c3ccccc3Oc3ccccc32)c1
inactive: SR leukemia 77.4% | RPMI-8226 leukemia 82.2% | OVCAR-8 ovarian 89.4% | OVCAR-5 ovarian 90.8% | OVCAR-4 ovarian 91% | SK-OV-3 ovarian 84.1% | IGROV1 ovarian 76.8% | OVCAR-3 ovarian 91.7% | NCI/ADR-RES ovarian 93.7%

O=C1C(Cl)=C(Nc2ccccc2)C(=O)C(Cl)=C1Nc1ccccc1
inactive: SR leukemia 111% | RPMI-8226 leukemia 107% | OVCAR-8 ovarian 103% | OVCAR-5 ovarian 112% | OVCAR-4 ovarian 115% | SK-OV-3 ovarian 108% | IGROV1 ovarian 110% | OVCAR-3 ovarian 119% | NCI/ADR-RES ovarian 102%
